PKA-R2B act: activators of PKA-R2B holoenzyme, primary screen, biochemical, fluorescence polarization, Cy5-IP20, human. cAMP-dependent protein kinase catalytic subunit beta (Homo sapiens) + cAMP-dependent …. PKA-R2B holoenzyme dissociation; R2B truncated from residue 108, S112A mutant; 0% DMSO only, 100% 113 µM cGMP. activation, % at 11.4 µM. 0.079% of 340,000 active. AID 504700, 2011;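 active = activation above a cutoff set at the mean over all compounds plus 3 SD, cut at about 18% in these data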;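 also: higher means more holoenzyme dissociation and a rise in polarization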
Target sequence (P31323 whole entry, looked up, other chains not shown, the tested form may be a part): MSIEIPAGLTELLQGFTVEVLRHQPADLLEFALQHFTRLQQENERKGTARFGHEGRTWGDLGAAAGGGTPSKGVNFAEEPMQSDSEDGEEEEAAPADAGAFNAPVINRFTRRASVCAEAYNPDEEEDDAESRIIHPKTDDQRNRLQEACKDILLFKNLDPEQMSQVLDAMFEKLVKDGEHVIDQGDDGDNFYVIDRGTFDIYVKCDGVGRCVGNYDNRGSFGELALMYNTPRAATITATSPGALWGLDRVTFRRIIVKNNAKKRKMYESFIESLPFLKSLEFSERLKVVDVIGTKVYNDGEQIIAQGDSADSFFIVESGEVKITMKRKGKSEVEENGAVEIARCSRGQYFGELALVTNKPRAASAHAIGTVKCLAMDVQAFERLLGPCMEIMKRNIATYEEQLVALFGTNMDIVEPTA
PKA-R1A act: activators of PKA-R1A holoenzyme, primary screen, biochemical, fluorescence polarization, Cy5-IP20, bovine R1A, mouse PKAc; 0.083% of 340,000 active; activation, % at 11.4 µM; PKA-R1A dissociation; scaled: DMSO 0%, 113 µM cGMP 100%;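 active = percent activation above the mean of all tested compounds plus 3 SD, cut at about 19% in these data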;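 also: higher means more PKAc released from R1A so a rise in polarization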
PAFAH2 inh: PAFAH2 enzyme inhibitors, primary screen, biochemical, fluorescence polarization, human. Platelet-activating factor acetylhydrolase 2, cytoplasmic (Homo sapiens), Q99487. recombinant PAFAH2, FP-rhodamine activity probe. inhibition, % at 3.39 µM. 0.99% of 340,000 active. AID 492956, 2010;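 active = inhibition above the mean over all tested compounds plus 3 SD, cut at about 30% in these data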;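 also: inhibitors block probe labeling of enzyme so polarization drops; 0% = enzyme with DMSO and 100% = wells lacking PAFAH2 protein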
PAFAH1B2 FP inh: PAFAH1B2 enzyme inhibitors, primary screen, biochemical, fluorescence polarization, human; recombinant PAFAH1B2, FP-rhodamine activity probe; inhibition, % at 3.39 µM; Platelet-activating factor acetylhydrolase IB subunit alpha2 (Homo sapiens), P68402; 1.2% of 340,000 active;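 active = inhibition above the mean of all tested compounds plus 3 SD, cut at about 24% in these data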;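 also: 0% = enzyme with DMSO and 100% = wells lacking PAFAH1B2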
PAFAH1B3 FP inh: PAFAH1B3 enzyme inhibitors, primary screen, biochemical, fluorescence polarization, human; Platelet-activating factor acetylhydrolase IB subunit alpha1 (Homo sapiens), Q15102; recombinant PAFAH1B3, FP-rhodamine probe; inhibition, % at 3.39 µM; 0.28% of 340,000 active; AID 492972, 2010;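 active = inhibition above the screen-wide average of all tested compounds plus 3 SD, cut at about 25% in these data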;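 also: 0% = enzyme with DMSO only and 100% = wells lacking PAFAH1B3 protein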
pPAFAH inh: pPAFAH enzyme inhibitors, primary screen, biochemical, fluorescence polarization, human; Platelet-activating factor acetylhydrolase (Homo sapiens), Q13093; recombinant pPAFAH, FP-rhodamine probe fluorescence polarization; 1.5% of 330,000 active; inhibition, % at 3.39 µM;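 active = inhibition above the mean inhibition across the screen plus 3 SD, cut at about 25% in these data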;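 also: inhibitors block binding of the rhodamine activity-based probe so polarization drops; 0% = enzyme with DMSO and 100% = wells lacking pPAFAH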
PAFAH2 confirm: PAFAH2 enzyme inhibitors, confirmation, biochemical, fluorescence polarization, human; shares compounds with PAFAH2 inh; recombinant PAFAH2, FP-rhodamine activity probe; inhibition, % at 3.39 µM; 65% of 2,300 active;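 active = mean inhibition over three repeats above a set limit taken from the earlier primary screen, cut at about 30% in these data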;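 also: inhibitor blocks binding of rhodamine activity probe so polarization falls; 0% = enzyme with DMSO and 100% = wells lacking PAFAH2 protein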
An asterisk follows results filed as active; x = no result given. Rows were chosen to be rich in hits. Some 2.6% of all compounds tested hit in one or more screens of this group.

SMILES | PKA-R2B act | PKA-R1A act | PAFAH2 inh | PAFAH1B2 FP inh | PAFAH1B3 FP inh | pPAFAH inh | PAFAH2 confirm
COc1ccc(C(=O)O/N=C(\C)c2ccccc2)cc1 | -15 | 13 | 62* | 1 | 3 | 10 | 45*
O=C(CSc1nc2ccsc2c(=O)n1CC1CCC(C(=O)O)CC1)NCCc1ccc(Cl)cc1 (configuration not stated) | 4 | -4 | 1 | 3 | -3 | 5 | x
N#Cc1ccccc1NC(=O)COC(=O)c1ccc2c(c1)OCCO2 | 5 | 0 | 73* | 1 | 7 | 13 | 69*
Cc1ccc(CO/N=C/c2c(O)cc(C)oc2=O)cc1 | 3 | -1 | 37* | 22 | 4 | -1 | 12
CCCOc1ccccc1/C=C(\C#N)C(=O)Nc1cccnc1 | 17 | 6 | 40* | 7 | 0 | -1 | 29
COc1cccc(-c2coc3c(C)c4oc(=O)c(CC(=O)O)c(C)c4cc23)c1 | 2 | 8 | 4 | 4 | 11 | 2 | x
CC(NC(=O)COC(=O)C12CC3CC(CC(O)(C3)C1)C2)c1ccccc1 (configuration not stated) | -9 | -6 | 20 | 4 | 6 | -6 | x
COc1ccc(S(=O)(=O)N2CCC(C(=O)NCC3CCCO3)CC2)cc1Cl (configuration not stated) | -9 | 8 | -7 | -2 | 3 | 4 | x
O=C(OCCCN=C1NS(=O)(=O)c2ccccc21)c1cccs1 | -5 | -1 | 5 | 1 | 12 | 3 | x
Cc1c(C(=O)OC2CCCC2C)[nH]c2c1C(=O)CCC2 (configuration not stated) | 11 | 4 | 59* | 0 | 7 | 4 | 39*
Cc1ccc(-c2csc(NC(=O)c3cccc([N+](=O)[O-])c3)n2)cc1 | -3 | 2 | 3 | 2 | 6 | 4 | x
Fc1ccc(-c2csc(NC(=S)Nc3ccccc3)n2)cc1 | 1 | -4 | -2 | 4 | 7 | 2 | x
O=c1[nH]c2cc(C(F)(F)F)ccc2n1-c1cc(C(F)(F)F)ccc1O | 6 | 10 | 49* | 2 | -3 | 13 | 42*
O=C(COC(=O)c1ccco1)Nc1ccc([N+](=O)[O-])cc1Cl | -1 | -4 | 41* | 1 | 6 | -2 | 23
Cc1ccc(S(=O)(=O)N2CCOCC2)cc1C(=O)OCC(=O)Nc1ccc2c(c1)OCO2 | 1 | 3 | 37* | 3 | 8 | 4 | 23
Cc1ccc(S(=O)(=O)N2CCOCC2)cc1NC(=O)COC(=O)C1=COCCO1 | -1 | 2 | 23 | 3 | 1 | 3 | x
CC(NC(=O)COC(=O)C1CCCCC1)c1ccccc1 (configuration not stated) | -1 | -10 | 36* | 8 | 9 | 8 | 22
COc1c2c(c(OC)c3ccccc13)[C@@]1(OC2)O[C@H](CCO)C[C@H](O)[C@H]1O | 9 | 6 | x | x | x | x | x
CCOC(=O)c1c(-c2ccccc2)oc2ccc(OCC(=O)NNC(=O)CCCC(=O)O)cc12 | 2 | 3 | 41* | 17 | 23 | x | 3
Cc1cccc(C)c1-n1c(C)cc(/C=N/NC(=O)CSc2ncccn2)c1C | -5 | -12 | 38* | 3 | 1 | 12 | 24
CCCCNC(=O)c1ccccc1NC(=O)c1ccc2c(c1)OCO2 | -2 | 5 | 47* | 4 | 8 | -5 | 38*
CN(CC(=O)Nc1c(Cl)cccc1Cl)C(=O)CCNS(=O)(=O)c1ccccc1C(F)(F)F | 0 | 0 | 8 | 6 | 0 | 1 | x
O=C(CN1C(=O)CSc2ccc(S(=O)(=O)N3CCCCC3)cc21)NCc1ccccc1 | 2 | -9 | 4 | 10 | 10 | -2 | x
Cc1sc2nc(-c3cccs3)oc(=O)c2c1C | 5 | 2 | 63* | -3 | -2 | -3 | 67*
